Assay results published in PubChem BioAssay AID1851 (National Center for Advancing Translational Sciences (NCATS), 2009).
In all, about 16,000 compounds went through this assay and about 4,000 (25%) were called active. Another 26% or so got no clear call; they are omitted. Calls follow the shape of the dose curve; as a rule, active = well fitted curve in the direction sought with a large enough effect; inconclusive = small, poorly fitted or top-dose-only effect, or effect the other way; inactive = no such curve, though single readings can be large or run the other way. A selection follows.

Molecular target: Cytochrome P450 2C9 (Homo sapiens) (UniProt P11712)
Sequence (P11712 whole entry, looked up): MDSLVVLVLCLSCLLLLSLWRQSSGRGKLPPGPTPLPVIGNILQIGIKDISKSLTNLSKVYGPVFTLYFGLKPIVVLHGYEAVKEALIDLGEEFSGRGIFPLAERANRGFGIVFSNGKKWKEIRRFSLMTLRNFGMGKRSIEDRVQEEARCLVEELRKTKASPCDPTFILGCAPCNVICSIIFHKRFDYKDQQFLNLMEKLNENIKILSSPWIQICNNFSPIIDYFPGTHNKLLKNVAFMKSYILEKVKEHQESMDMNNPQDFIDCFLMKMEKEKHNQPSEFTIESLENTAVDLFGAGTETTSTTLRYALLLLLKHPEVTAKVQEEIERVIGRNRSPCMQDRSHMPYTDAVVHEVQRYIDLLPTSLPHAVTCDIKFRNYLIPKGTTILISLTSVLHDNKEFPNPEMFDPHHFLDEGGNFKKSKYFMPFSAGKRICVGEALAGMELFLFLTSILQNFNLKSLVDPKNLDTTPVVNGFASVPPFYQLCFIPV
Assay: Cytochrome panel assay with activity outcomes
Details: recombinant CYP, pro-luciferin dealkylation, luminescence, p450-cyp2c9; series mostly up to 57.1 µM
% is scaled to controls: 0 for no effect and ±100 for the full control effect.

activity, negative = inhibition, inactive:
CN1CCN(CCCBr)CC1 18% [at 11.4 µM]
Cc1ccccc1-c1cncnc1Nc1ccc(F)cc1 -14.2% [at 2.29 µM]
Nc1ccn([C@H]2O[C@H](CO)[C@@H]3[O][Sn]([c]4ccccc4)([c]4ccccc4)[O][C@H]32)c(=O)n1 24.8% [at 11.4 µM]
COC(=O)[C@H](CCSC)NC(=O)C/C=C\[C@@H](C)[C@@H](CO)OC -1.66% [at 11.4 µM]
O=C(O)Cc1cc(Cl)ccc1O 12.8% [at 11.4 µM]
CC(=O)OC[C@@H]1O[C@H](C/C=N\O[C@@H](C)CN2CCCCc3nc(C)c(C)cc32)C=C[C@@H]1OC(C)=O 10.2% [at 11.4 µM]
c1nc(NCCN2CCOCC2)c2cc(-c3ccoc3)ccc2n1 -2.85% [at 2.29 µM]
OC[C@H](S)CS -14.4% [at 11.4 µM]
C#CCCCO/N=C1/C[C@@H](O)[C@@H](O)[C@@H]2[C@H]3C(=O)N(c4ccc(F)cc4F)C(=O)[C@@H]3CC[C@@H]12 7.37% [at 11.4 µM]
Cc1ccc(S(=O)(=O)Oc2cc(S(=O)(=O)O)cc3cc(S(=O)(=O)O)cc(N)c23)cc1 -5.74% [at 11.4 µM]
Nc1nc2c(c(=O)[nH]1)N[C@H](CCNc1ccc(C(=O)O)cc1)CN2 10.2% [at 11.4 µM]
CC(C)c1ccccc1S(=O)c1ccccc1C(C)(C)O (stereo unspecified) -18.2% [at 11.4 µM]
CC(=O)OC[C@H]1O[C@@H](O/N=C(\C)CCC(=O)OC[C@@H]2O[C@H](C#Cc3ccccc3)C=C[C@@H]2Oc2ccc(C)cc2)[C@H](OC(C)=O)[C@@H](OC(C)=O)[C@H]1OC(C)=O -6.45% [at 11.4 µM]
N[C@@H](CSC(=O)c1ccccc1)C(=O)O 18.3% [at 11.4 µM]
N=C(N)C(N=Nc1ccccc1)C(=N)N (stereo unspecified) 11.9% [at 11.4 µM]
Cn1c(N)nc2c(nc(OCc3ccccc3)n2[C@@H]2O[C@H](CO)[C@@H](O)[C@@H]2O)c1=O 1.04% [at 11.4 µM]
Cc1cc(C2(c3cc(C)c(O)c(C(=O)O)c3)OS(=O)(=O)c3ccccc32)cc(C(=O)O)c1O 14.9% [at 11.4 µM]
O=C1[C@@H]2[C@H]3[C@H](O)[C@H](O)C/C(=N/OC[C@@H](O)COCc4ccco4)[C@@H]3CC[C@H]2C(=O)N1c1ccc(F)cc1F -0.354% [at 11.4 µM]
c1c[nH]c(CN2CCN(Cc3ncc[nH]3)CC2)n1 -13% [at 11.4 µM]
C[C@]1(O)CC[C@H]2[C@H]3CC=C4N5CCN=C5CC[C@@]4(C)[C@H]3CC[C@@]21C -4.16% [at 11.4 µM]
Cc1cnc(CNc2cc(-c3ccc(C(=O)N(C)C)cc3)ncn2)cn1 23.4% [at 2.29 µM]
CN1CCc2nc(N)nc(-c3nc(N)nc4c3CN(C)CC4)c2C1 5.01% [at 11.4 µM]
Nc1ccn([C@H]2O[C@@H](COP(=O)(O)O)[C@@H](O)[C@H]2O)c(=O)n1 -6.67% [at 11.4 µM]
CCON=C1C(C)(C)C(C)(C)C(C)(C)C1(C)C 4.67% [at 11.4 µM]
N#Cc1ccccc1-c1ccc2ncnc(NCCN3CCOCC3)c2c1 2.09% [at 2.29 µM]
O=C1[C@H]2[C@H]3[C@H](O)[C@H](O)C/C(=N/OC[C@@H](O)COCc4ccco4)[C@H]3CC[C@@H]2C(=O)N1C[C@@H]1CCCO1 7.75% [at 11.4 µM]
c1ccc2sc(SCCSc3nc4ccccc4s3)nc2c1 23.1% [at 11.4 µM]
CN(C)c1cc(-c2cccc(NS(C)(=O)=O)c2)ncn1 16.1% [at 2.29 µM]

AC50, inactive:
O=[N+]([O-])c1ccc(Cl)c(-c2ccc(/C=N/c3c(-c4ccco4)nc4ccccn34)o2)c1
COc1ccccc1CC(=N)N1C[C@@H]2C(=O)CCC(c3ccccc3)(c3ccccc3)[C@@H]2C1
O=S(=O)(c1ccccc1)N1CCC2(CCCN(c3cccc(-c4ccccc4)c3)C2)CC1
CCn1ccnc1C[C@@H]1COc2ccccc2O1
CN1CCN(c2ccc([N+](=O)[O-])cc2NC(=O)c2ccccc2Cl)CC1
Cc1ccc(COc2coc(CO)cc2=O)cc1
CCS(=O)(=O)N(C)[C@@H]1c2cc(C#N)ccc2OC(C)(C)[C@H]1O
Cn1cccc1C(=O)N1CCC2(CCN(C(=O)Nc3ccccc3)CC2)CC1
O=S(=O)(c1ccccc1)N1CCC2(CCN(c3ncccn3)CC2)CC1
C[N+](C)(C)CCCCCCCCCC[N+](C)(C)C
CSc1ccc2c(c1)N(CC[C@H]1CCCCN1C)c1ccccc1S2
CCOC(=O)n1ccn(C)c1=S
CCNc1ncc2nc(-c3cccs3)c(=O)n(C[C@H]3CCCO3)c2n1
Cc1ccc(-c2nc3ccccc3o2)cc1NC(=O)Cc1cccs1
C[C@@H](CN1CCC(Cc2ccccc2)CC1)[C@H](O)c1ccc(O)cc1
NCCCC(=O)O
CCOc1[nH]n(-c2ccccc2)c(=O)c1C=Nc1ccc(Cl)cc1
CS(=O)(=O)N1CCC2(CC1)CN(C(c1ccccc1)c1ccccc1)C2
CO[C@@]12C[C@@H](COC(=O)c3cncc(Br)c3)CN(C)[C@H]1Cc1cn(C)c3cccc2c13
Cc1ccc(S(=O)(=O)N2CCN(C(=O)CN3CCN(C)CC3)C2)cc1
CN1CCc2c(sc3c2c(=O)n(-c2ccccc2)c2nncn32)C1
CCNc1nc(NCC)nc(ON=C(C)C)n1
Cc1ccc2c(c1)/C(=N/OC(=O)c1ccc(F)cc1)CCS2
Cc1nc2cnc(N3CCN(C)CC3)nc2n(Cc2ccc(F)cc2)c1=O
NCCC(=O)O
O=C(c1cc(C(F)(F)F)cc(C(F)(F)F)c1)N1CCC[C@@]2(CCN(c3ccncc3)C2)C1
CC(=O)N1CCC[C@@]2(CCN(Cc3nccs3)C2)C1
COCCN1CN=C(Nc2nc3ccccc3s2)NC1
COc1ccccc1CN1CCC2(CCNCC2)CC1
CCC(=O)c1ccc(OCC(O)CN2CCCCC2)cc1 (stereo unspecified)
O=c1[nH]ncn2cccc12
C[C@@H](CN1c2ccccc2Sc2ccccc21)N(C)C
COc1cccc2c1C(=O)c1c(O)c3c(c(O)c1C2=O)C[C@](O)(C(=O)CO)C[C@H]3O[C@@H]1C[C@H](N)[C@H](O)[C@H](C)O1
CC(C)NC[C@H](O)c1ccc(NS(C)(=O)=O)cc1
O=C(Oc1ccccc1)N1CCC2(CC1)CCN(c1ccccc1)CC2
Cc1ccc(NC(=S)NC2CCCC2)cc1
Cc1ccc(NC(=S)N2CCN(C3CCCCC3)CC2)cc1

AC50, active:
O=C1/C(=C/c2ccccc2)[C@@H](NC2CCCCC2)c2ccccc21 3.98 µM
Cc1cccc(NC(=O)NNC(=O)c2cc(-c3ccccc3Cl)nc3ccccc23)c1 1.58 µM
Nc1ccc(N(S(=O)(=O)c2ccccc2)S(=O)(=O)c2ccccc2)c(Cl)c1 3.16 µM
CC1=C(C(=O)Nc2cccnc2)C(c2cccnc2)n2nc(-c3cccs3)nc2N1 (stereo unspecified) 8.91 µM
O=c1c2c(-c3ccc(Cl)cc3)csc2nc2n1CCC2 14.1 µM
COCCn1c(=O)c(-c2cccs2)nc2cnc(N3CCNCC3)nc21 2 µM
Cc1ccccc1OCCNc1ccc(C(F)(F)F)cc1[N+](=O)[O-] 3.55 µM
O=C1c2ccccc2C(=O)N1CCCCN(C(=O)c1cccc([N+](=O)[O-])c1)c1ccc(Cl)cc1 7.08 µM
O=S(=O)(C=C(c1ccccc1)c1ccccc1)c1ccccc1 7.08 µM
COc1ccccc1CCn1c(=O)c(CCc2ccccc2)nc2cncnc21 7.94 µM
Cc1cccc(NS(=O)(=O)c2c(C)n[nH]c2C)c1 17.8 µM
CCOc1ccc(CCNC(=O)CCCN2C(=O)c3ccccc3C2=O)cc1OCC 15.8 µM
CC1(C)Cc2ccccc2C(N/N=C/c2cccc(F)c2)=N1 14.1 µM
C[C@@H](C(=O)O)[C@H]1C[C@]1(C)[C@H](NC(=O)OCc1ccccc1)c1ccccc1 15.8 µM
O=C(Nc1ccccc1)N1CCCC2(CCN(S(=O)(=O)c3ccccc3)CC2)C1 10 µM
COCCNC(=O)c1onc(CSc2ccccc2F)c1C(=O)O 15.8 µM
CCn1c(SCc2nc3ccccc3[nH]2)nnc1-c1ccc(OC)cc1 12.6 µM
COc1cnc(-c2ccccn2)nc1Oc1ccc(Cl)c2ccccc12 12.6 µM
CCOc1ccc(-c2cc(CCCC(=O)Nc3cc(OC)ccc3OC)no2)cc1 2.24 µM
COc1cccc(Cn2c(=O)c(-c3cn(C)c4ccccc34)nc3cnc(N4CCNCC4)nc32)c1 20 µM
Cc1ccc(Nc2ncccc2C(=O)NCc2cccs2)c(C)c1 15.8 µM
COc1ccc(CNC(=O)c2cnc(C)cn2)cc1 35.5 µM
COC(=O)CNC(=O)CN1C(=O)N(c2ccc(Cl)cc2)C(N(O)C(=O)Nc2ccc(Cl)cc2)C1(C)C (stereo unspecified) 14.1 µM
COc1cccc(OC)c1/C(O)=C(\C#N)c1nc2ccccc2[nH]1 11.2 µM
CC(/C=N/NC(=O)Cc1cccs1)=C\c1ccco1 7.94 µM
CC(NC(=O)CCSc1nc(-c2ccc3c(c2)OCO3)cc(C(F)(F)F)n1)c1ccccc1 (stereo unspecified) 2 µM
COc1ccc(C(=O)C(OC(=O)CNC(=O)c2ccco2)c2ccccc2)cc1 (stereo unspecified) 20 µM
Cc1ccc(-c2cc(C(F)F)n3ncc(C(=O)Nc4c(C)nn(Cc5c(Cl)cccc5Cl)c4C)c3n2)cc1 1 µM
COc1ccc2c(c1)C(=NN)c1cc(OC)ccc1-2 3.55 µM
O=c1oc(-c2ccco2)nc2c1cnn2-c1ccccc1 12.6 µM
COC(=O)C1CCC(C)(C(=O)Nc2ccccc2)C1(C)C (stereo unspecified) 7.94 µM
